Data from PubChem BioAssay (NCATS).
Values joined by “and” are separate entries in the source; they are usually repeats but may differ in a detail not shown here. Equal values may be shown once. Inconclusive results are not listed. Active and inactive are the calls of the source. The call rests on the fitted dose curve; in most records, active means well fitted inhibition curve with a large enough effect; inconclusive means small, poorly fitted or top-dose-only effect; inactive means flat fitted curve, though single readings scatter. Where a SMILES comes first, the peptide text is derived from it. [ ]: non-standard residue; d: D form. pGlu = O=C1CC[C@@H](C(=O)O)N1; Thz = O=C(O)[C@@H]1CSCN1

How the values were obtained:
W2 = test: qHTS profiling for inhibitors of Plasmodium falciparum proliferation (AID 504749); conditions: P. falciparum in erythrocytes, SYBR Green DNA, 72 h; series mostly up to 28.7 µM
Method in brief: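 SYBR Green fluorescence (ex 485 nm, em 535 nm) reports parasite DNA after 72 h compound exposure of infected red cells at 0.3% parasitemia, 2.5% hematocrit; signal normalized to 0.29 uM artemisinin and vehicle wells.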

CRL-7250 = normal cell line; test: Cytotoxic Profiling of Annotated Libraries Using Quantitative High-Throughput Screening (AID 1296008); conditions: Five cell lines viability, CellTiter-Glo ATP luminescence, 48-72 h; max response: stronger effect = lower value; on max response: on the % scale 0 is the no-effect control and ±100 the full control effect
Method in brief: (§1)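 Cells exposed to compounds for 48 or 72 hr at 37 degrees Celsius. Viability read as ATP-coupled luminescence with CellTiter-Glo after 10 min at room temperature.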

HEK293 = test: as above; conditions: Five cell lines viability, CellTiter-Glo ATP luminescence, 48-72 h; max response: stronger effect = lower value
Method in brief: as §1

HaCat [1] = test: as above; conditions: Five cell lines viability, CellTiter-Glo ATP luminescence, 48-72 h; max response: stronger effect = lower value
Method in brief: as §1

KB-3-1 = test: as above; conditions: Five cell lines viability, CellTiter-Glo ATP luminescence, 48-72 h; max response: stronger effect = lower value
Method in brief: as §1

NIH3T3 = test: as above; conditions: Five cell lines viability, CellTiter-Glo ATP luminescence, 48-72 h; max response: stronger effect = lower value
Method in brief: as §1

MCC-13 = test: qHTS assay to identify novel small-molecules to repurpose for Merkel cell carcinoma treatment (AID 1296009); conditions: MCC and control cell lines, CellTiter-Glo viability, 72 h; series mostly up to 46 µM
Method in brief: (§2)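 CellTiter-Glo luminescence after 72 hr compound exposure at 37 degree celsius gave cell viability. Libraries NPC and MIPE were run as 8- and 11-point dose responses; RLUs normalized to DMSO (negative) and no-cell (cytotoxicity) controls.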

MCC-26 = test: as above; conditions: MCC and control cell lines, CellTiter-Glo viability, 72 h; series mostly up to 46 µM
Method in brief: as §2

HACAT [2] = test: as above; conditions: MCC and control cell lines, CellTiter-Glo viability, 72 h; at 44.8 µM (top of the series) unless noted
Method in brief: as §2

HEK293T = test: as above; conditions: MCC and control cell lines, CellTiter-Glo viability, 72 h; at 44.8 µM (top of the series) unless noted
Method in brief: as §2
Further: nearly all actives have a fitted effect of over 60% in size.
Potency means the concentration at half of the fitted maximal effect.

Cc1ccc(C(=O)c2ccc(CC(=O)O)n2C)cc1
inactive: Potency (W2) | max response (CRL-7250) -1.54% | max response (HEK293) -2.23% | max response (HaCat [1]) 2.78% | max response (KB-3-1) -6.96% | max response (NIH3T3) 0.61% | Potency (MCC-13) | Potency (MCC-26)

C/C(=N\O)c1ccc(OCC(=O)N2CCCCC2)cc1
inactive: max response (CRL-7250) -1.81% | max response (HEK293) 2.8% | max response (HaCat [1]) 2.33% | outcome (KB-3-1) | max response (NIH3T3) -0.0363% | Potency (MCC-13)

CCC1C(=O)OCC1Cc1cncn1C (stereo not drawn)
inactive: Potency (W2) | outcome (CRL-7250) | max response (HEK293) 0.743% | max response (HaCat [1]) 0.604% | max response (KB-3-1) -11.4% | max response (NIH3T3) -5.1% | Potency (MCC-13)

CC(=O)c1ccc(OCC(=O)N2CCCCC2)cc1
inactive: max response (CRL-7250) 2.04% | max response (HEK293) -3.89% | max response (HaCat [1]) -0.673% | outcome (KB-3-1) | outcome (NIH3T3) | Potency (MCC-13)

Nc1c(CC(=O)O)cccc1C(=O)c1ccc(Br)cc1
inactive: Potency (W2) | max response (CRL-7250) 4.53% | max response (HEK293) 2.21% | outcome (HaCat [1]) | max response (KB-3-1) 0.539% | max response (NIH3T3) 2.91% | outcome (HACAT [2]) | Potency (MCC-13)

CC1(C)[C@@H](O[C@H]2O[C@H](C(=O)O)[C@@H](O)[C@H](O)[C@H]2O[C@@H]2O[C@H](C(=O)O)[C@@H](O)[C@H](O)[C@H]2O)CC[C@]2(C)[C@H]3C(=O)C=C4[C@@H]5C[C@@](C)(C(=O)O)CC[C@]5(C)CC[C@@]4(C)[C@]3(C)CC[C@@H]12
inactive: max response (CRL-7250) -24.4% | max response (HEK293) -5.35% | max response (HaCat [1]) -32.3%

O=C(Nc1ccc2[nH]ncc2c1)C1CCC1
inactive: outcome (CRL-7250) | max response (HEK293) 0.86% | max response (HaCat [1]) -2.65% | max response (KB-3-1) -1.12% | max response (NIH3T3) 4.63%

O=C(CS)Nc1ccccc1
inactive: max response (CRL-7250) -21.9% | max response (HEK293) -28.6% | outcome (HaCat [1]) | max response (KB-3-1) -19% | max response (NIH3T3) 0.87% | outcome (HACAT [2]) | Potency (MCC-13)

NCCO
inactive: max response (CRL-7250) -2.34% | max response (HEK293) 4.02% | outcome (HaCat [1]) | max response (KB-3-1) -25.6% | max response (NIH3T3) -0.614% | outcome (HACAT [2]) inactive [at 92 µM] | Potency (MCC-13) | Potency (MCC-26)

c1ccc2sc(SN3CCOCC3)nc2c1
inactive: outcome (CRL-7250) | outcome (HEK293) | outcome (HaCat [1]) | max response (KB-3-1) 0.575% | max response (NIH3T3) 0.685% | outcome (HACAT [2]) | outcome (HEK293T) | Potency (MCC-13)

C=CCCCCCCCCC(=O)O
inactive: Potency (W2) | max response (CRL-7250) 3.74% | outcome (HEK293) | max response (HaCat [1]) 0.628% | max response (KB-3-1) 1.18% | max response (NIH3T3) 0.287% | outcome (HEK293T) | Potency (MCC-13) | Potency (MCC-26)

CN1CCN(c2cc3c(nn2)Oc2ccccc2N3C)CC1
inactive: Potency (W2) | max response (CRL-7250) -2.91% | outcome (HEK293) | outcome (HaCat [1]) | max response (KB-3-1) -19.4% | max response (NIH3T3) -0.755% | outcome (HACAT [2]) inactive [at 17.4 µM] | outcome (HEK293T) inactive [at 17.4 µM] | Potency (MCC-13) | Potency (MCC-26)

CN(C)c1ccc(C(=C2C=CC(=[N+](C)C)C=C2)c2ccccc2)cc1
inactive: max response (KB-3-1) -1.13%
active: Potency (W2) 1350 nM | Potency (CRL-7250) 84.1 nM | Potency (HEK293) 94.4 nM | Potency (HaCat [1]) 266 nM | Potency (NIH3T3) 237 nM | Potency (MCC-13) 37.6 nM

CCCCCCCCCCCC(=O)[O][Sn]([CH2]CCC)([CH2]CCC)[O]C(=O)CCCCCCCCCCC
inactive: Potency (W2) | max response (CRL-7250) -26.6% | max response (HEK293) -9.3% | outcome (HaCat [1]) | max response (KB-3-1) -5.63% | max response (NIH3T3) 4.84% | outcome (HACAT [2]) | Potency (MCC-13)

Cc1ccc(O)c(-n2nc3ccccc3n2)c1
inactive: Potency (W2) | max response (CRL-7250) -18.8% | max response (HEK293) -9.47% | max response (HaCat [1]) -23.9% | max response (KB-3-1) -10.3% | max response (NIH3T3) 0.367% | Potency (MCC-13)

CC(C)OC(=O)c1cc(C(=O)OC(C)C)cc([N+](=O)[O-])c1
inactive: outcome (CRL-7250) | max response (HEK293) 4.1% | outcome (HaCat [1]) | max response (KB-3-1) 2.68% | max response (NIH3T3) -2.82% | outcome (HACAT [2]) inactive [at 92 µM] | Potency (MCC-13) | Potency (MCC-26)

CC(C(=O)O)c1ccc2c(c1)[nH]c1ccc(Cl)cc12 (stereo not drawn)
inactive: Potency (W2) | max response (CRL-7250) 2.04% | outcome (CRL-7250) | max response (HEK293) -1.79% | outcome (HEK293) | max response (HaCat [1]) 1.94% | outcome (HaCat [1]) | max response (KB-3-1) 2.49% and 1.67% | max response (NIH3T3) 1.25% and 0.838% | outcome (HACAT [2]) | outcome (HEK293T) | Potency (MCC-13)

O=C(O)Cc1ccc(-c2ccccc2)cc1
inactive: Potency (W2) | max response (CRL-7250) -1.48% | max response (HEK293) -6.63% | max response (HaCat [1]) -10.6% | max response (KB-3-1) -5.98% | max response (NIH3T3) -5.58% | Potency (MCC-13) | Potency (MCC-26)

O=C1CC[C@@H](C(=O)N2CSC[C@H]2C(=O)O)N1 ([pGlu]-[Thz]-OH)
inactive: Potency (W2) | max response (CRL-7250) -1.65% | max response (HEK293) -11.6% | max response (HaCat [1]) 2.27% | max response (KB-3-1) -5.47% | outcome (KB-3-1) | outcome (NIH3T3)

O=C(Nc1ccc2c(c1)CCN(Cc1ncn[nH]1)C2)c1ccccc1-c1ccc(C(F)(F)F)cc1
active: Potency (HEK293) 23100 nM
inactive: max response (CRL-7250) -23.1% | max response (HaCat [1]) 0.241%

C#CC1(O)CC[C@H]2[C@@H]3CCC4=CCCC[C@@H]4[C@H]3CC[C@@]21C (stereo partly drawn)
inactive: max response (CRL-7250) -8.11% | outcome (HEK293) | outcome (HaCat [1]) | max response (KB-3-1) -2.21% | max response (NIH3T3) -0.384% | outcome (HACAT [2]) | outcome (HEK293T)

CN1CC(=O)N/C1=N/C(=O)Nc1cccc(Cl)c1
inactive: max response (CRL-7250) 2.65% | outcome (HEK293) | outcome (HaCat [1]) | max response (KB-3-1) 1.15% and -4.39% | max response (NIH3T3) -0.466% | outcome (HACAT [2]) | outcome (HEK293T) | Potency (MCC-13) | Potency (MCC-26)

O=C(O)CC1CC(c2ccccc2)=NO1 (stereo not drawn)
inactive: max response (CRL-7250) -3.03% | max response (HEK293) 0.396% | max response (HaCat [1]) -1.53% | outcome (KB-3-1) | max response (NIH3T3) -6.76%

Cc1c(N)c(=O)n(-c2ccccc2)n1C
inactive: max response (CRL-7250) 4.52% | max response (HEK293) -1.84% | outcome (HaCat [1]) | max response (KB-3-1) -14.7% | max response (NIH3T3) -4.09% | outcome (HACAT [2]) | Potency (MCC-13) | Potency (MCC-26)

C[C@H](O)[C@H](O)[C@H]1CNc2nc(N)[nH]c(=O)c2N1
inactive: outcome (CRL-7250) | outcome (HEK293) | max response (HaCat [1]) 1.87% | max response (KB-3-1) 14% | outcome (KB-3-1) | outcome (NIH3T3) | outcome (HEK293T)

CCNC(=O)[C@H]1O[C@@H](n2cnc3c(N)nc(NCCc4ccc(CCC(=O)O)cc4)nc32)[C@H](O)[C@@H]1O
inactive: max response (CRL-7250) 3.23% | outcome (HEK293) | max response (HaCat [1]) 2.46% | max response (KB-3-1) 2.49% | max response (NIH3T3) -6.33% | outcome (HEK293T)

COc1cc2c3cc1Oc1cc(ccc1O)C[C@@H]1c4c(cc(OC)c(O)c4Oc4ccc(cc4)C[C@@H]3N(C)CC2)CC[N+]1(C)C
inactive: Potency (W2) | max response (CRL-7250) 1.72% | outcome (HEK293) | max response (HaCat [1]) 1.8% | max response (KB-3-1) -2.77% | max response (NIH3T3) 4.48% | outcome (HEK293T) | Potency (MCC-13)

O=c1[nH]c2ccccc2n1CCCN1CCN(C(c2ccccc2)c2ccccc2)CC1
active: Potency (W2) 6750 nM | Potency (HEK293) 16800 nM
inactive: max response (CRL-7250) -27.4% | max response (HaCat [1]) -21.6% | max response (KB-3-1) 18.6% | max response (NIH3T3) -21.6% | Potency (MCC-13) | Potency (MCC-26)

N=C(N)N
inactive: max response (CRL-7250) -5.46% | outcome (HEK293) | outcome (HaCat [1]) | max response (KB-3-1) -12.6% | outcome (NIH3T3) | outcome (HACAT [2]) | outcome (HEK293T) | Potency (MCC-13)

CCOC(=O)c1ccccc1O
inactive: Potency (W2) | max response (CRL-7250) 3.39% | outcome (HEK293) | max response (HaCat [1]) -10.3% | max response (KB-3-1) -11.3% and -16.2% | max response (NIH3T3) -7.47% | outcome (HEK293T) | Potency (MCC-13) | Potency (MCC-26)

CN(CCCOc1ccc(Cc2ccccc2)cc1)CCC(=O)O
inactive: max response (CRL-7250) 2.73% | max response (HEK293) -4.43% | max response (HaCat [1]) -16.1% | max response (KB-3-1) 7.31% | outcome (NIH3T3)

CC1(C)[C@@H](O)CC[C@]2(C)[C@H]3C(=O)C=C4[C@@H]5C[C@@](C)(C(=O)O)CC[C@]5(C)CC[C@@]4(C)[C@]3(C)CC[C@@H]12
inactive: Potency (W2) | max response (CRL-7250) 1.85% | outcome (HEK293) | max response (HaCat [1]) -15.3% | max response (KB-3-1) 9.23% and -7.89% | outcome (KB-3-1) | max response (NIH3T3) -0.299% | outcome (HEK293T)
